LGR2 inh = Drosophila LGR2 receptor signaling inhibition. HEK293 LGR2, CRE-luciferase, bursicon-stimulated, 4 h. inhibition, % at 9.99 µM. actives 0.35% (n = 380,000). AID 720647;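 active = drop in luminescence signal, shown as inhibition above about 50% in the replicate tests, limit read from the data, passing the limit was not always enough; inconclusive = probably only some replicates passing the limit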;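 also: agonist challenge used bursicon conditioned medium at about half maximal strength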
EWS-Fli block = EWS/Fli transcriptional activity inhibition; A673 NR0B1-luciferase reporter, viability-normalised; inhibition, % at 12.6 µM; actives 0.67% (n = 350,000);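 active = mean inhibition of at least 50% after viability correction, with every replicate also passing that limit; inconclusive = mean reaches 50% but only one of two replicates passes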;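 also: firefly luciferase signal divided by Alamar Blue viability fluorescence both relative to DMSO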
MITF TRPM1 inh = inhibitors of MITF-driven TRPM1 promoter in melanoma cells; SK-MEL-5 TRPM1 promoter luciferase, 24 h; inhibition, % at 12.5 µM; AID 488899; actives 0.83% (n = 330,000);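 active = mean inhibition across replicates of 60% or more, whatever share of single replicates reaches that level; inconclusive = some that reach 60%, reason not given; inactive = mean inhibition across replicates below 60%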
PAX8 reporter = PAX8 transcriptional activity inhibition; actives 1.2% (n = 360,000); inhibition, % at 12.6 µM; RMG-I TPO-luciferase reporter, SteadyGlo, 24 h;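 active = mean replicate inhibition at least 60% with every replicate also reaching 60%; inconclusive = only one of the two criteria is met; inactive = mean below 60% and not all replicates reaching 60%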;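 also: luciferase light reporting Pax8 driven TPO promoter activity; plate controls were median of neutral control wells for no effect and mitoxantrone controls for full effect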
PGC1a acetyl inh = PGC1a acetylation modulation, inhibitor mode; AID 651687; U2OS PGC1a acetylation, AlphaScreen anti-acetyl-lysine; with virally co-expressed GCN5 acetyltransferase; inhibition, % at 15.6 µM; actives 0.17% (n = 350,000);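 active = every replicate shows inhibition of at least 40%; inconclusive = mean inhibition at least 40% but some replicate below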;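 also: 0% = neutral control wells and 100% = positive control wells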
EBV LMP1 NFkB = inhibitors of Epstein-Barr LMP1-induced NF-kappaB reporter | LMP1-induced NF-kappaB luciferase reporter cells, luminescence | inhibition, % at 12.5 µM | actives 0.69% (n = 350,000); in the data active = inhibition above about 41%; inconclusive = no clear call, values can overlap the other calls;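 also: 0% = neutral control wells and 100% = reference inhibitor control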
* marks the source's active call; other numbers are inactive results; ? = inconclusive; nt = no result given. An excerpt weighted towards active compounds, which were near 2.2% of everything screened.

SMILES | LGR2 inh | EWS-Fli block | MITF TRPM1 inh | PAX8 reporter | PGC1a acetyl inh | EBV LMP1 NFkB
C[C@H]1CN([C@@H](C)CO)C(=O)Cc2cc(NS(=O)(=O)c3cn(C)cn3)ccc2O[C@H]1CN(C)Cc1ccc2c(c1)OCO2 | 7 | -3 | nt | -18 | 5 | nt
COC(=O)N/N=C/c1cc(N=Nc2ccccc2Cl)ccc1O | -13 | -12 | -63 | -81 | 6 | 1
CCCCCSc1nnc(C)c(=O)[nH]1 | nt | 14 | 0 | nt | 91* | -8
C=CCn1c(=O)/c(=C/c2ccc(Cl)cc2)s/c1=C(\C#N)c1nnc2n1CCCCC2 | 46 | -3 | -7 | 13 | 4 | 71*
Cc1noc(C)c1S(=O)(=O)Nc1ccc2c(c1)C(=O)N([C@H](C)CO)C[C@H](C)[C@H](CN(C)S(C)(=O)=O)OCCCC[C@@H](C)O2 | 6 | -12 | nt | nt | 10 | nt
O=C(/C=C/c1cccc([N+](=O)[O-])c1)NCCSCc1ccc(Cl)cc1 | 9 | 58* | -2 | 2 | nt | 4
C[C@@H]1CN([C@@H](C)CO)C(=O)Cc2cc(NC(=O)Nc3ccc(C(F)(F)F)cc3)ccc2O[C@@H]1CN(C)S(=O)(=O)c1ccc(Cl)cc1 | -28 | 18 | 47 | 96* | 3 | -12
C[C@@H]1CN([C@@H](C)CO)C(=O)Cc2cc(NC(=O)CCN3CCOCC3)ccc2O[C@H]1CN(C)CC1CCCCC1 | 14 | 10 | nt | nt | 0 | nt
Cc1ccc2nc(-c3ccc4c(c3)OCCO4)cn2c1 | 91* | 22 | 84* | 87* | 0 | 85*
Cc1ccc(S(=O)(=O)Nc2ccc(-c3cn4ccc(C)cc4n3)cc2)cc1 | -12 | -22 | -5 | -29 | -18 | -14
Cc1nc(CSc2nnc(C)s2)cs1 | 8 | -11 | -4 | 85* | nt | 4
C[C@@H]1CCCCO[C@@H](CN(C)Cc2ccc(C(F)(F)F)cc2)[C@H](C)CN([C@@H](C)CO)C(=O)c2cc(NC(=O)Nc3ccccc3)ccc2O1 | 3 | 3 | nt | ? | -15 | nt
COCC#Cc1ccc2c(c1)O[C@H](CN(C)S(=O)(=O)c1cccc(F)c1)[C@H](C)CN([C@H](C)CO)S2(=O)=O | -12 | -1 | nt | nt | -2 | nt
O=C(C[C@H]1C[C@H]2c3cc(NS(=O)(=O)c4ccc(F)cc4)ccc3O[C@H]2[C@@H](CO)O1)N1CCCCC1 | -1 | 4 | nt | -5 | 0 | nt
COc1cc(C2c3cc4c(cc3OC(Nc3ccc(C(=O)O)cc3)C2C)OCO4)cc(OC)c1OC (configuration not stated) | -9 | 52* | 60 | 30 | nt | 4
C[C@@H]1CN([C@H](C)CO)C(=O)Cc2cc(NC(=O)Nc3ccc(F)cc3)ccc2O[C@H]1CN(C)Cc1ccc(Cl)c(Cl)c1 | 19 | 5 | nt | 109* | -2 | nt
CC(C)C#Cc1ccc([C@@H]2[C@@H](CO)N(C(=O)CN(C)C)[C@H]2C#N)cc1 | 1 | 2 | nt | -13 | -7 | nt
COc1cccc(C(=O)N2CCN(c3ccccn3)CC2)c1 | -14 | 2 | -5 | -37 | 3 | 49*
O=C(Cn1ncc(Cl)c(Cl)c1=O)c1ccc2c(c1)OCCO2 | ? | 7 | 50 | -26 | -85 | 4
C[C@H]1CN([C@@H](C)CO)C(=O)Cc2cc(NC(=O)Nc3ccccc3)ccc2O[C@H]1CN(C)Cc1ccc(Oc2ccccc2)cc1 | -3 | 3 | nt | 10 | 10 | nt
O=C(CNC(=O)c1cccc(F)c1)N/N=C/c1ccc([N+](=O)[O-])s1 | 26 | nt | 71* | 37 | nt | -3
Cc1ccc(S(=O)(=O)Nc2ccc3c(c2)C(=O)N([C@H](C)CO)C[C@H](C)[C@@H](CN(C)Cc2ccc(Cl)c(Cl)c2)OCCCC[C@H](C)O3)cc1 | 7 | -2 | nt | 66* | 5 | nt
NC(=O)COC(=O)CC1CC2CCC1C2 (configuration not stated) | 19 | 1 | -5 | 11 | -3 | -5
C[C@@H]1CN([C@H](C)CO)S(=O)(=O)c2ccc(-c3cccnc3)cc2O[C@@H]1CN(C)Cc1ccncc1 | 3 | 2 | nt | nt | 4 | nt
O=C(C[C@H]1CC[C@H](NC(=O)c2cnccn2)[C@H](CO)O1)NCc1ccccc1F | -3 | -2 | nt | 4 | 6 | nt
SMILES | LGR2 inh | EWS-Fli block | MITF TRPM1 inh | PAX8 reporter | PGC1a acetyl inh | EBV LMP1 NFkB
C[C@H](CO)N1C[C@H](C)[C@H](CN(C)S(C)(=O)=O)Oc2c(NS(=O)(=O)c3ccccc3)cccc2C1=O | 2 | -7 | nt | nt | 0 | nt
CC(=O)Nc1ccc(SCC(=O)c2c(N)n(Cc3ccccc3)c(=O)n(C)c2=O)cc1 | -3 | -2 | -10 | -4 | -7 | 3
COc1ccc2c3c(n(C)c2c1)[C@H](CO)N(C(=O)Nc1cccc(F)c1)CC31CN(C)C1 | 0 | 11 | nt | 14 | -12 | nt
NC(=O)C(C(=O)/C=C/c1ccc(Cl)cc1)=C1SCCS1 | 25 | -8 | 39 | 89* | -40 | 25
Cc1ccc(S(=O)(=O)N(C)C[C@@H]2Oc3ccc(NC(=O)NC4CCCCC4)cc3CC(=O)N([C@H](C)CO)C[C@@H]2C)cc1 | -8 | 7 | nt | 41 | 3 | nt
Cc1noc(C)c1S(=O)(=O)Nc1ccc2c(c1)C(=O)N([C@@H](C)CO)C[C@H](C)[C@@H](CN(C)S(=O)(=O)c1ccc(F)cc1)O2 | -14 | 7 | nt | nt | 1 | nt
C[C@@H]1CN([C@@H](C)CO)C(=O)c2cccc(NC(=O)Nc3cccc4ccccc34)c2O[C@H]1CN(C)C(=O)Nc1ccc(F)cc1 | 11 | 8 | nt | 15 | -5 | nt
CN1CCN(C(c2ccc(F)cc2)c2ccc3cccnc3c2O)CC1 (configuration not stated) | nt | nt | -11 | nt | 1 | -11
COc1ccc(S(=O)(=O)N(C)C[C@H]2OCCCC[C@@H](C)Oc3ccc(NS(=O)(=O)c4c(C)noc4C)cc3C(=O)N([C@H](C)CO)C[C@H]2C)cc1 | 8 | 6 | nt | 77* | -16 | nt
Cc1cc([N+](=O)[O-])nn1CCCC(=O)Nc1sc2c(c1C(N)=O)CCC(C)C2 (configuration not stated) | 0 | -4 | 2 | 97* | nt | 2
COc1cccc(NC(=O)N(C)C[C@H]2Oc3cc(C#Cc4ccncc4)ccc3S(=O)(=O)N([C@H](C)CO)C[C@H]2C)c1 | -8 | 6 | nt | 66* | -22 | -11
Brc1ccc(N/N=C(/N=Nc2nn[nH]n2)c2ccccc2)cc1 | -9 | -14 | 67* | 55 | 97* | 58*
C[C@@H]1CCCCO[C@@H](CN(C)C(=O)c2ccccc2)[C@H](C)CN([C@@H](C)CO)C(=O)c2cc(NC(=O)CCC(F)(F)F)ccc2O1 | 1 | -1 | nt | -29 | 2 | nt
COc1ccc(NCc2nc3ccccc3n2C)cc1 | -34 | -82 | -57 | -72 | nt | -35
COc1cc(OC)c(C#N)c(S(=O)(=O)Cc2ccccc2)c1 | nt | nt | -8 | nt | nt | -4
N=c1n(CC(=O)c2ccc([N+](=O)[O-])cc2)c2ccccc2n1Cc1ccc(Cl)cc1 | -17 | nt | 92* | nt | nt | 1
CC(=O)Nc1sc2c(c1-c1nc3ccccc3s1)CCN(C(C)C)C2 | nt | nt | 77* | nt | nt | 78*
Cn1cccc1C(=O)NC(=O)COC(=O)c1ccc(S(C)(=O)=O)c([N+](=O)[O-])c1 | nt | nt | 86* | nt | nt | -1
Cc1cc2nc3ccc(=[N+](C)C)cc-3sc2cc1N | nt | nt | 96* | nt | -27 | ?
CCOc1cc(C(=O)CSc2nnc(CNc3ccc(Cl)cc3)o2)ccc1NC(=O)CC | 10 | 40 | 85* | nt | 3 | -6
O=C(CC(c1ccc(F)cc1)c1ccco1)N1CCCC1 (configuration not stated) | nt | nt | 2 | nt | nt | -6
CCCCCCC1CC(=O)NC(=S)N1 (configuration not stated) | 11 | 12 | -5 | 1 | 63* | -1
C[C@@H]1CN([C@H](C)CO)C(=O)c2cc(NC(=O)Nc3ccc(C(F)(F)F)cc3)ccc2O[C@@H](C)CCCCO[C@H]1CN(C)C(=O)c1ccccc1 | -3 | 46 | nt | 102* | -2 | nt
